# In the supplement of paper PMC10849652:
# About 8,800 targets were measured; listed, in parts, are those with a hit and a random draw of the rest. About 0.5% of all pairs of compound and target were hits. Values without a mark were called inactive.
# Columns and labels:
# Assay in all cases: log2 fold change, soluble protein after heating vs DMSO (PISA); higher = thermal stabilisation; K562 lysate, 10 uM; active = over 0.2 and 3.5 SD of the protein, either way, in both replicates (recomputed)
# vemurafenib = compound: CCCS(=O)(=O)Nc1ccc(F)c(C(=O)c2c[nH]c3ncc(-c4ccc(Cl)cc4)cc23)c1F [vemurafenib]
# How it was run: (§1)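 Quantification was by TMTpro 16plex LC-MS/MS with equalised channel sums, applied to the supernatant after 21,000xg for 90 min. Samples were crude K562 extract at 1 mg/mL protein in PBS pH 7.4 with 1 mM MgCl2, treated with 10 μM compound for 30 min, heated for 3 min across 48°C-58°C, pooled and brought to 0.5% NP-40 at 4°C. Values are log-two fold changes in thermal stability relative to solvent controls, from duplicates.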
# [1] = compound: CCCS(=O)(=O)Nc1ccc(F)c(C(=O)c2c[nH]c3ncc(Cl)cc23)c1F
# How it was run: as §1
# barasertib = compound: CCN(CCCOc1ccc2c(Nc3cc(CC(=O)Nc4cccc(F)c4)[nH]n3)ncnc2c1)CCOP(=O)(O)O [barasertib]
# How it was run: as §1
# [2] = compound: CC[C@@H]1C(=O)N(C)c2cnc(Nc3ccc(C(=O)NC4CCN(C)CC4)cc3OC)nc2N1C1CCCC1
# How it was run: as §1
# volasertib = compound: CC[C@@H]1C(=O)N(C)c2cnc(Nc3ccc(C(=O)N[C@H]4CC[C@H](N5CCN(CC6CC6)CC5)CC4)cc3OC)nc2N1C(C)C [volasertib]
# How it was run: as §1
# [3] = compound: CCn1c(C(=O)N(C2CC2)C2CC2)cc2c3c(ncn3C)c(Nc3cc(C)n(C)n3)nc21
# How it was run: as §1
# [4] = compound: CCn1cc(-c2ccnc3[nH]c(-c4cccc(CN(C)C)c4)cc23)c(-c2ccc(NC(=O)N(C)C)cc2)n1
# How it was run: as §1
# [5] = compound: CN1CCC(CNc2ccc3ncc(-c4cccc(OC(F)(F)F)c4)n3n2)CC1
# How it was run: as §1
# saracatinib = compound: CN1CCN(CCOc2cc(OC3CCOCC3)c3c(Nc4c(Cl)ccc5c4OCO5)ncnc3c2)CC1 [saracatinib]
# How it was run: as §1
# sotrastaurin = compound: CN1CCN(c2nc(C3=C(c4c[nH]c5ccccc45)C(=O)NC3=O)c3ccccc3n2)CC1 [sotrastaurin]
# How it was run: as §1
# Chain of UniProt Q9UJX3 (Q9UJX3 whole entry, looked up): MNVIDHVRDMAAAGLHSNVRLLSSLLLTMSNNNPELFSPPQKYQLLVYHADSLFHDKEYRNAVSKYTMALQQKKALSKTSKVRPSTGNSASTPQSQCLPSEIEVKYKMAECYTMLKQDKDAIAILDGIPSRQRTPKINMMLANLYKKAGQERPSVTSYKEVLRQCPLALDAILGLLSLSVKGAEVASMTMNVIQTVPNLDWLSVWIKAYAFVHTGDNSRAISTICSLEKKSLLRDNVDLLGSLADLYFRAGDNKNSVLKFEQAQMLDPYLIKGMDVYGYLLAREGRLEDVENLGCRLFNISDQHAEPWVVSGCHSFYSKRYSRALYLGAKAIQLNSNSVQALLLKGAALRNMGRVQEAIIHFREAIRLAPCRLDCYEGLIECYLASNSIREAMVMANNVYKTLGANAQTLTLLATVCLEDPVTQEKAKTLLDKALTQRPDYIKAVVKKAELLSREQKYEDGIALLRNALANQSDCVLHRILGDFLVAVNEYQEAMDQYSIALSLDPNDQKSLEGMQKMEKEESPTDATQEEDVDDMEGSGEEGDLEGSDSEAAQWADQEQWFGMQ
# Chain of UniProt O43823 (O43823 whole entry, looked up): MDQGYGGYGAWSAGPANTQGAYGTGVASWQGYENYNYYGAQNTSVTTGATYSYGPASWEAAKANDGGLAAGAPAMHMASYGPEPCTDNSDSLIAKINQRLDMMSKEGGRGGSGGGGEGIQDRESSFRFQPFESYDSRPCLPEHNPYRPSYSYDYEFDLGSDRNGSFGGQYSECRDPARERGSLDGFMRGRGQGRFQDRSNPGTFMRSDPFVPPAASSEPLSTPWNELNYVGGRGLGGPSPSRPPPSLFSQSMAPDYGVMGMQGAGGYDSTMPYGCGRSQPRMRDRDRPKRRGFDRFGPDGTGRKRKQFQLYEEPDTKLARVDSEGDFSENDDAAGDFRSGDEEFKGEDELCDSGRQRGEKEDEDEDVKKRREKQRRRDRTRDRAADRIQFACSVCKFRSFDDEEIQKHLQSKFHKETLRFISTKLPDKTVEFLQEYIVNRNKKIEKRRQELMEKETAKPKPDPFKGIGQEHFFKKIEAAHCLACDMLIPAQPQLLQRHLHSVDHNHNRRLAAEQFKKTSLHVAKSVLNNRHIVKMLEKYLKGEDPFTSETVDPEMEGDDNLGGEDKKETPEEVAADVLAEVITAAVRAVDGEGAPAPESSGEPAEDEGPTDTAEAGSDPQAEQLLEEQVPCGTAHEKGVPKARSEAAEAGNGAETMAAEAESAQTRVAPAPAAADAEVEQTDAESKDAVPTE
# Chain of UniProt Q9BTT0 (Q9BTT0 whole entry, looked up): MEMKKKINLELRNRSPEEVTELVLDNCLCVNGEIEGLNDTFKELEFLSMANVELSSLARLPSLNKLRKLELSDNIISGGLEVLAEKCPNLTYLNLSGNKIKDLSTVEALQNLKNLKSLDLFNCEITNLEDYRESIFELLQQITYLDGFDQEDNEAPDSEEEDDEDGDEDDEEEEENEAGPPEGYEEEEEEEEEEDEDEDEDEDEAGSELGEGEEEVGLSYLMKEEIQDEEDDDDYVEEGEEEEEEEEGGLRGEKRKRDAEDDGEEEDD
# Chain of UniProt O14617 (O14617 whole entry, looked up): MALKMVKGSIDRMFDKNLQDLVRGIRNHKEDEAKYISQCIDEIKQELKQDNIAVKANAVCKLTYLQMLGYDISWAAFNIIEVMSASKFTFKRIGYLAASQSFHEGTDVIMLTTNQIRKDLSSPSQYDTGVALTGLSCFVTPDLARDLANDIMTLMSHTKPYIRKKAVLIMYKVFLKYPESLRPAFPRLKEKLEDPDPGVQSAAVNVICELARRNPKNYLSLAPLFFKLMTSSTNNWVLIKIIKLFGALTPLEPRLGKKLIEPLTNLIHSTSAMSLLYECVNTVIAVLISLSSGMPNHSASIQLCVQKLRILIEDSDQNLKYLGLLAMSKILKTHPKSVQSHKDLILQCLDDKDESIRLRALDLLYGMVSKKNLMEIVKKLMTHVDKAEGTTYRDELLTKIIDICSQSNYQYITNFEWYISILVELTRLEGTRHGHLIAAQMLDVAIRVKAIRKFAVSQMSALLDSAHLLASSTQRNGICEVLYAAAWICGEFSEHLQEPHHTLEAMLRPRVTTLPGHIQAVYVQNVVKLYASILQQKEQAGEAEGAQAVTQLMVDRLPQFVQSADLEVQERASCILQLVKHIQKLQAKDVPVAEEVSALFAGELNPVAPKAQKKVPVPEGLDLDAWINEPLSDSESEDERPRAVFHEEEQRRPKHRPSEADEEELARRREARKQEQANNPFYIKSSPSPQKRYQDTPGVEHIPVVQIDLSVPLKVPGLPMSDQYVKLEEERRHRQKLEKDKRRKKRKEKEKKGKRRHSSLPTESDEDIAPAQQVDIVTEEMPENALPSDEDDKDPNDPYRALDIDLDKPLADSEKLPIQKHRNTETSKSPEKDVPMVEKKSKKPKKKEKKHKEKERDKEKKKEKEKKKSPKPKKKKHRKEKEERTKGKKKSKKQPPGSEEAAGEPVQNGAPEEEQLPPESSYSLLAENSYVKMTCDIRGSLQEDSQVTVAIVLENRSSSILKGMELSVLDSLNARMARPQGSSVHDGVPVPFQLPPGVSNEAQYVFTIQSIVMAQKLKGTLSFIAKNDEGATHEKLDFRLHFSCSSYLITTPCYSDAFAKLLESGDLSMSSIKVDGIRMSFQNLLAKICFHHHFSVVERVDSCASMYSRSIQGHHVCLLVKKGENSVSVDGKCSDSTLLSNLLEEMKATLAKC
# Chain of UniProt P09110 (P09110 whole entry, looked up): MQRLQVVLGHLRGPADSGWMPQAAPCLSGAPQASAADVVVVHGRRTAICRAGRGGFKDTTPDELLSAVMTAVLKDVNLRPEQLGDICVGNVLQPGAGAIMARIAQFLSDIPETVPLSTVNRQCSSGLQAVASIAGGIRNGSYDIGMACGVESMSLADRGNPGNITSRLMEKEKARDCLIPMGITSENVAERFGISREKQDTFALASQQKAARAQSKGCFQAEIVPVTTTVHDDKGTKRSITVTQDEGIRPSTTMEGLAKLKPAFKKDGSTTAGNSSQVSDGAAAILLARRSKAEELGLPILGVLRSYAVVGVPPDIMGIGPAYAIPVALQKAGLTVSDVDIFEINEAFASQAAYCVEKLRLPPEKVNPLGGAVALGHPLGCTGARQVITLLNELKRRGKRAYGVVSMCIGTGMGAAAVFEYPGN
# Chain of UniProt Q9P1F3 (Q9P1F3 whole entry, looked up): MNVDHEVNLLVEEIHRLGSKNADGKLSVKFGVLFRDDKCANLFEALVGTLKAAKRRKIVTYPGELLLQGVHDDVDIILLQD
# Chain of UniProt O15120 (O15120 whole entry, looked up): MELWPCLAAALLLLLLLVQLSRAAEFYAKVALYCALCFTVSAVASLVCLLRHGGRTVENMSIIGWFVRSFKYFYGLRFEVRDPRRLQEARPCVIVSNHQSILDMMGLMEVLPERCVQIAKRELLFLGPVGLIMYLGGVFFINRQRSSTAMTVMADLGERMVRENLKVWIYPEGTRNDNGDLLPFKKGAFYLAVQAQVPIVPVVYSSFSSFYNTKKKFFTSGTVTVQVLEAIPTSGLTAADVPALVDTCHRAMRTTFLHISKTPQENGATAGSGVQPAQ
# Chain of UniProt Q9BQI0 (Q9BQI0 whole entry, looked up): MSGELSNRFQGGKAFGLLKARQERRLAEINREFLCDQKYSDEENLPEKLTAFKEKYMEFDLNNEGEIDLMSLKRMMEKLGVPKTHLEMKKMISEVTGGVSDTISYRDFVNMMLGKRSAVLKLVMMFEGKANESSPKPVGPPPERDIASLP
# Chain of UniProt Q5VST6 (Q5VST6 whole entry, looked up): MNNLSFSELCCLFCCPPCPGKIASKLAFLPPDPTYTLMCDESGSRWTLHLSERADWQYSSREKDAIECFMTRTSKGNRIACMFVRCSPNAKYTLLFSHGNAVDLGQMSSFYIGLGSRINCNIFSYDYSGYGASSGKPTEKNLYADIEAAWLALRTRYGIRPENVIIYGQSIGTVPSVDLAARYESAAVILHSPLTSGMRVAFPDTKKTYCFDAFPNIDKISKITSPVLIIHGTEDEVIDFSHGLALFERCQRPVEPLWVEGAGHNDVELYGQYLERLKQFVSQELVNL
# Chain of UniProt Q9UH62 (Q9UH62 whole entry, looked up): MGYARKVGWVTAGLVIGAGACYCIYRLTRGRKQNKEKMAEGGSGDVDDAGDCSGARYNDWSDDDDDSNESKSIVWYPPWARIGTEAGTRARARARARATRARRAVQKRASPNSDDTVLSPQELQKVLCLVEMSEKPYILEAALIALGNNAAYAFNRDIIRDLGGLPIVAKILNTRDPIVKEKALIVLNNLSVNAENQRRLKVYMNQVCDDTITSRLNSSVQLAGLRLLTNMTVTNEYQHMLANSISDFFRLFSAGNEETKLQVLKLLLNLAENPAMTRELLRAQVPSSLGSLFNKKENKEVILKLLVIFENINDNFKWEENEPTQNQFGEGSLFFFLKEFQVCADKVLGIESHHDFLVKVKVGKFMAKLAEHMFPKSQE
# Chain of UniProt P16219 (P16219 whole entry, looked up): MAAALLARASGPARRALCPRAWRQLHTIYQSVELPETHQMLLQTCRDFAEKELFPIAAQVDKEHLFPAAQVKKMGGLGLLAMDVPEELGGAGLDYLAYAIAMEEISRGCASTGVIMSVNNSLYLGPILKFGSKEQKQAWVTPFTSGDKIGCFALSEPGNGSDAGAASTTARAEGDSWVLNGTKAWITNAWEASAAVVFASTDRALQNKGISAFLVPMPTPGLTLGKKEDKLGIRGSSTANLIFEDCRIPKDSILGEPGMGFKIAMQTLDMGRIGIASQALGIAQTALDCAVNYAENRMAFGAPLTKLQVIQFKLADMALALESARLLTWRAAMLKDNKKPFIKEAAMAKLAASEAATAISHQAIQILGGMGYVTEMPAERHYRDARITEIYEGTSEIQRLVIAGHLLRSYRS
# Chain of UniProt Q96BM9 (Q96BM9 whole entry, looked up): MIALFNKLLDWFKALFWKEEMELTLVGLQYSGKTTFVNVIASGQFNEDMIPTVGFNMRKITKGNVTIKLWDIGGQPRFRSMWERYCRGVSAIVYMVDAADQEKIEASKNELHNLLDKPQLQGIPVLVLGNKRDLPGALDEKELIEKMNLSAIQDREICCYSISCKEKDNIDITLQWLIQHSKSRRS
Target,log2 fold change (vemurafenib),log2 fold change [1],log2 fold change (barasertib),log2 fold change [2],log2 fold change (volasertib),log2 fold change [3],log2 fold change [4],log2 fold change [5],log2 fold change (saracatinib),log2 fold change (sotrastaurin)
ANP32E (UniProt Q9BTT0),-0.012,0.004,-0.064,0.059,-0.001,-0.011,-0.058,0.024,0.028,-0.023
AGTPBP1 (UniProt Q9UPW5),0.151,0.075,-0.223,0.036,-0.089,-0.013,0.013,-0.409 (active),0.108,-0.126
ALG3 (UniProt Q92685),0.084,-0.011,0.031,0.012,0.01,0.032,-0.371,0.06,0.068,0.029
ALKBH4 (UniProt Q9NXW9),0.061,0.018,0.086,-0.133,-0.068,0.074,0.025,0,-0.019,0.036
AKAP8 (UniProt O43823),0.006,0.044,0.056,-0.009,-0.03,-0.013,-0.056,0.044,0.075,0.008
ARMCX3 (UniProt Q9UH62),-0.024,0.027,0.102,-0.033,-0.045,0.021,-0.01,-0.049,0.012,0.016
AGO4 (UniProt Q9HCK5),0.033,0.003,0.04,-0.003,0.017,-0.003,0.036,0.041,-0.011,-0.021
AP4B1 (UniProt Q9Y6B7),0.026,0.087,0.028,-0.01,-0.009,0.011,-0.035,0.02,0.042,-0.027
ACADM isoform 2 (UniProt P11310),0.02,-0.011,0.069,0.001,-0.062,-0.051,-0.031,-0.046,-0.023,0.67 (active)
AHCYL1 (UniProt O43865),0.018,0.021,-0.001,0.001,-0.073,-0.021,-0.055,-0.012,-0.021,0.006
ARL8A (UniProt Q96BM9),-0.029,-0.26,-0.026,-0.001,-0.037,-0.03,0.558 (active),-0.199,0.03,0.022
ACAA1 (UniProt P09110),0.034,0.033,-0.027,0.006,0.036,0.001,-0.049,0.039,0.002,-0.004
ACADS (UniProt P16219),0.023,0.017,0.006,-0.039,-0.016,-0.02,0.016,0.003,-0.026,-0.026
ACACB (UniProt O00763),0.012,0.028,0.024,-0.113,-0.11,0.038,-0.14,0.027,0.018,0.037
AMD1 (UniProt P17707),0.096,-0.01,0.064,0.036,-0.014,0.117,-0.129,0.127,0.013,-0.002
ARGLU1 (UniProt Q9NWB6),-0.013,0.027,-0.043,0.001,0.027,-0.035,0.073,-0.02,0.047,-0.019
AKT2 (UniProt P31751),0.008,0,-0.026,-0.024,-0.031,0.025,0.007,0.004,-0.011,0.017

Target,log2 fold change (vemurafenib),log2 fold change [1],log2 fold change (barasertib),log2 fold change [2],log2 fold change (volasertib),log2 fold change [3],log2 fold change [4],log2 fold change [5],log2 fold change (saracatinib),log2 fold change (sotrastaurin)
AIMP2 (UniProt Q13155),-0.026,0.022,0.031,-0.131,-0.063,-0.019,-0.008,-0.079,0.018,0.015
AP3D1 isoform 5 (UniProt O14617),-0.001,-0.002,0.036,-0.004,0,0.002,-0.08,0.034,0.001,0.013
ABHD17B (UniProt Q5VST6),0.051,-0.002,-0.073,0.234,0.094,-0.034,0.08,0.054,0.092,-0.002
ACLY isoform 2 (UniProt P53396),0.035,0,-0.088,0.045,-0.033,-0.187,-0.485 (active),0.43,–,0.02
AP3D1 isoform 2 (UniProt O14617),0.002,-0.085,–,–,-0.012,–,-0.231,0.058,–,–
ABRACL (UniProt Q9P1F3),–,-0.074,0.06,–,-0.001,–,0.156,0.053,0.134,0
AIF1L (UniProt Q9BQI0),–,0.049,0.009,-0.101,-0.086,0.091,0.153,-0.117,0.13,0.115
ANP32E isoform 3 (UniProt Q9BTT0),0.034,–,-0.086,-0.026,–,–,-0.724 (active),0.468,–,–
AGPAT2 (UniProt O15120),0.33 (active),–,–,0.108,–,0.002,-0.034,0.023,–,0
ANAPC7 (UniProt Q9UJX3),-0.026,0.033,-0.02,-0.035,-0.029,0.016,-0.022,-0.03,0.025,-0.001
ANKRD44 isoform 2 (UniProt Q8N8A2),0.056,0.019,0.058,-0.308,0.054,–,-1.9 (active),0.616,–,–
ANXA2 (UniProt H0YL33),–,0.012,0.37,–,0.136,0.012,0.643 (active),-0.416,0.088,0.214
ALKBH1 (UniProt Q13686),0.069,–,–,-0.05,–,-0.043,0.015,-0.072,-0.037,–
ABI1 isoform 6 (UniProt Q8IZP0),–,-0.219,–,0.248,0.026,–,–,–,–,–
AIMP2 isoform 2 (UniProt Q13155),–,-0.134,0.038,–,0.047,-0.027,–,–,–,0.014
ABHD13 (UniProt Q7L211),0.069,-0.016,0.102,-0.107,0.06,–,-0.543 (active),0.077,0.179,-0.031
